# Results as given in ChEMBL document CHEMBL3433997, “St. Jude Leishmania screening dataset” (2016).
# Assays:
# Assay type in all cases: functional
# [1] = biological target: Solute carrier family 2, facilitated glucose transporter member 1 (Homo sapiens) (UniProt P11166); assay: ST_JUDE_LEISH: Cytotoxicity at 2uM final concentration against transgenic Leishmania Mexicana promastigotes LmGLUT1 that are glucose transport deficient and complemented with the human glucose transporter GLUT1. Activity is measured by DNA content using SYBR green in vitro
# Chain of Solute carrier family 2, facilitated glucose transporter member 1 (Homo sapiens) (P11166 whole entry): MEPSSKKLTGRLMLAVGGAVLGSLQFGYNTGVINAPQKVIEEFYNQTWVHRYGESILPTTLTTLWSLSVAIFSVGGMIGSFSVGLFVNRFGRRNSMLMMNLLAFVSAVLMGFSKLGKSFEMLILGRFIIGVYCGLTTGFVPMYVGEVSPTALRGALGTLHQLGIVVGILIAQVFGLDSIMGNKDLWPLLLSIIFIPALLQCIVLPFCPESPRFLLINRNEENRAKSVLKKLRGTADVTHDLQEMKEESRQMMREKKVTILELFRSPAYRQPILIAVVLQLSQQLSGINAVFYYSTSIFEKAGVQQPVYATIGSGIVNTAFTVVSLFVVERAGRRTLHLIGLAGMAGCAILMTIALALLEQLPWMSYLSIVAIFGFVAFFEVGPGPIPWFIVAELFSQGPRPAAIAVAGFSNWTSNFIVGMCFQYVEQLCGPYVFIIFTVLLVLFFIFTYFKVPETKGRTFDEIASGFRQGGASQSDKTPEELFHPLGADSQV
# [2] = biological target: Hexose transporter 1 (Plasmodium falciparum) (UniProt O97467); assay: ST_JUDE_LEISH: Cytotoxicity at 2uM final concentration against transgenic Leishmania Mexicana promastigotes LmPfHT that are glucose transport deficient and complemented with the Plasmodium falciparum hexose transporter. Activity is measured by DNA content using SYBR green in vitro
# [3] = biological target: Glucose transporter (Leishmania mexicana) (UniProt O61059); assay: ST_JUDE_LEISH: Cytotoxicity at 2uM final concentration against transgenic Leishmania Mexicana promastigotes LmGT2 that are glucose transport deficient and complemented with the L. Mexicana glucose transporter 2. Activity is measured by DNA content using SYBR green in vitro
Compound,inhibition [1],inhibition [2],inhibition [3]
O=S(=O)(c1ccc(Cl)cc1Cl)N1CCCCC(c2ccc(C(F)(F)F)cc2)=N1,0.38%,0.43%,1.07%
COc1ccccc1/C=C/C(=O)NC1CCC(CCN2CCc3ccc(-c4cc(C)no4)cc3CC2)CC1 (stereo not given),3.11%,1.2%,9.56%
Cc1nc(N)nc(N)c1-c1cc(Cl)c(Cl)c(Cl)c1,0.4%,0.89%,1.22%
Cc1[nH]c(C)c(-c2ccc(CCc3cccc(C(F)(F)F)c3)nc2)c(=O)c1Cl,2.83%,2.18%,0.88%
COc1ccc(-c2cnc(N)c(-c3ccc(C(N)=O)cc3)c2)cc1OC,3.97%,3.4%,5.07%
COc1cc(NC(=O)Nc2ccc(Br)cc2C(=O)Nc2ccc(Br)cc2)cc(OC)c1OC,5.51%,4.2%,5.3%
COc1ccc(S(=O)(=O)NC2CCN(CCNC(=O)Nc3cc(C)nc4ccccc34)C2)cc1 (stereo not given),-0.6%,-0.21%,-0.75%
CN1CCN(CCCN(C(=O)Nc2cc(C(F)(F)F)cc(C(F)(F)F)c2)c2ccccc2Cc2ccccc2)CC1,0.6%,0.83%,-8.69%
Cc1cccc2nc(-c3cccc(-c4cccc(NC(=O)CN5CCN(C)CC5)c4)c3)[nH]c12,8.23%,7.52%,6.83%
COc1ccc(Nc2nc(N)c3cc(OC)c(OC)cc3n2)cc1OC,9.02%,7.54%,5.87%
CC1(C)N=C(N)N=C(N)N1c1cc(Cl)c(Cl)cc1Cl,-2.58%,-2.74%,-3.01%
CCCNCCc1ccc(NS(=O)(=O)c2cccc(-c3ccc(Cl)cc3)c2)cc1,1.93%,0.61%,1.01%
O=C(NC1CCCc2ccccc21)C1CCCN(C(=O)c2ccc(O)c(-c3ccc(Cl)c(Cl)c3)c2)C1 (stereo not given),1.28%,2.04%,2.38%
Fc1cccc(Cn2ncc3cc(Nc4ncnc5sc(C#Cc6ncc[nH]6)cc45)ccc32)c1,-0.74%,1.74%,-0.29%
O=c1cc(NCCCNCc2cc(Br)cs2)[nH]c2ccccc12,3.94%,2.8%,2.59%
CSC1=NC(C)(C)CC2(CC(c3cccc(C)c3)c3cc(Cl)c(O)cc3O2)N1 (stereo not given),0.95%,1%,0.47%
O=C(Nc1ccc(OC2CCN(Cc3ccc(F)cc3)CC2)c(Cl)c1)c1cccs1,2.99%,0.38%,8.58%
CN(C)C(CNc1ncnc2cc(Cl)ccc12)Cc1ccccc1 (stereo not given),4.67%,3.87%,3.65%

Compound,inhibition [1],inhibition [2],inhibition [3]
O=c1cc(NCCCNC2CCOc3c(I)cc(Cl)cc32)[nH]c2ccccc12 (stereo not given),2.44%,4.6%,1.03%
Cc1cc(N[C@@H](Cc2ccccc2)C(=O)NCCc2ccccc2)nc(NCCOc2ccccc2)n1,5.12%,5.84%,2.55%
NCC1CCCN1Cc1ccc(-c2cccc(-c3nc4cc(F)ccc4[nH]3)c2)cc1 (stereo not given),3.25%,1.31%,1.35%
COc1cc(-c2nnc(SCC(=O)Nc3cc(C)on3)n2C)cc(OC)c1O,7.83%,7.61%,7.59%
CCCNCc1ccc(-c2ccc(CN(CCOC)C(=O)CCc3ccc(OC)cc3)cc2)nc1,0.6%,-1.02%,1.11%
N#Cc1ccc(CN2CCC(Oc3ccc(NC(=O)c4cccs4)cc3)CC2)cc1,-0.02%,1.99%,4.28%
Cc1ccc(CN(Cc2ccc(C(=O)N(C)C)cc2)Cc2ccc3c(c2)OCCO3)cc1C,0.09%,0.35%,0.35%
CCCCOc1ccc(N2C(N)=NC(N)=NC2(C)C)cc1,2.55%,1.89%,1.88%
Cc1cccc(Nc2c(-c3cc(Br)ccc3O)nc3ncccn23)c1,0.12%,-0.3%,-1.33%
COc1cc(NCC(C)CNCc2cn(Cc3ccccc3)c3ccccc23)nc2ccccc12 (stereo not given),3.78%,6.19%,6.44%
CCn1c(-c2nonc2N)nc2cnc(Oc3cccc(NC(=O)c4ccc(OCCCN5CCCCC5)cc4)c3)cc21,16.4%,25.8%,6.29%
CCCN(CCC)C(=S)N/N=C1/C(=O)Nc2ccccc21,0.67%,-0.6%,-4.34%
CCc1c(C)nc(-n2nc(C)cc2NC(=O)C(CC)c2ccccc2)[nH]c1=O (stereo not given),18.6%,7.02%,-2.05%
CSCCC(C(=O)O)N1C(=O)c2ccccc2C1=O (stereo not given),0.66%,1.03%,0.77%
COc1cc(CCCOc2c(N)nc(N)nc2N)cc(OC)c1OC,4.82%,3.75%,3.79%
CNc1ccc(CNCc2ccc(-c3ccc(-c4nc5cccc(C)c5[nH]4)cc3)cc2)cc1,18.3%,15.5%,7.71%
O=C(NC1CCN(c2ncc(C(F)(F)F)cc2Cl)CC1)c1cccs1,-1.13%,-1.85%,-3.08%
